Screening results from PubChem.
An excerpt weighted towards active compounds, which were near 3% of everything screened.
NLRP3 yeast inh = NALP3 inhibition in yeast | 330,000 compounds, 0.39% hits | inhibition, % at 10 µM | Yeast reconstituted NLRP3/ASC/caspase-1, beta-gal luminescence, 24 h | AID 2825;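 active means inhibition of 50% or more; inactive means inhibition below 50%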;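 further: plate controls were induced DMSO wells for no effect and uninduced yeast grown without galactose for full effect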
CHT PAM = human CHT allosteric activation; AID 488977; 310,000 compounds, 0.49% hits; CHT-expressing cells, membrane potential dye, choline EC20; stronger effect = higher value; LV-AA mutant CHT in HEK293 cells; B-score at 10 µM; Q9GZV3;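 active means initial fluorescence not abnormally high and integrated response B-score, plate-corrected, over 3 SD above library mean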
SUMO Mot1 rescue = SUMOylation pathway inhibition by Mot1-301 growth rescue. S. cerevisiae Mot1-301 growth rescue, ATP luminescence, 38.5C; percent above DMSO median, 100 means doubled. growth rescue, % at 18.8 µM. 320,000 compounds, 1% hits;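 active means every valid replicate shows activation above 250% relative to neutral control wells; inactive means the rest, any valid replicate at or below 250%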;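 further: OY570 slx delta 5 strain wells were the positive control but not used for scaling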
CHT inh = human CHT choline transport inhibition. Q9GZV3. CHT-expressing cells, membrane potential dye, choline response; stronger effect = lower value. B-score at 10 µM. 310,000 compounds, 0.86% hits. AID 488975;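 active means B-score over 3 SD under the library average, and starting fluorescence ratio not unusually high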;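 further: choline stimulus applied at its EC90 after an EC20 pre-addition; B-score computed on integrated fluorescence ratio after choline addition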
Bfl-1 A1 inh = inhibitors of the anti-apoptotic protein A1, read as caspase activation. MEF A1-2A-BIM cells, Caspase-Glo 3/7 luminescence, 3 h; percent of clofoctol response, vehicle zero. caspase activation, % (concentration not given with the values). 330,000 compounds, 0.066% hits;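 active means over half of replicate activation scores above 10%, or exactly half above 10 with the replicate mean above 10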
NALP1 inh = blocks the NALP1 inflammasome reconstituted in yeast; S. cerevisiae NALP1/ASC/caspase-1 growth, X-gal OD620, 72 h; inhibition, % at 10 µM; 280,000 compounds, 0.61% hits; AID 2071; in the data active means inhibition mostly above about 24%, no sharp cut-off; inactive means mostly below about 32%
NALP3 yeast conf = NALP3 inhibition confirmation in yeast; shares compounds with NLRP3 yeast inh; yeast expressing human NALP3, luminescence; inhibition, % at 10 µM; 1,300 compounds, 81% hits; AID 435006; in the data active means inhibition above about 48%
Casp1-ASC yeast = active in yeast caspase-1-ASC counter-screen for NALP3 inhibitors; 1,000 compounds, 66% hits; AID 488784; yeast expressing Caspase-1-ASC, luminescence counter screen; inhibition, % at 10 µM; shares compounds with NLRP3 yeast inh
NALP3 yeast rt = retest-confirmed inhibitor of NALP3 in yeast; AID 488794; 1,000 compounds, 53% hits; inhibition, % at 10 µM; shares compounds with NLRP3 yeast inh; yeast expressing human NALP3, luminescence read-out
Numbers without * were called inactive. Unless noted, no stated cut-off is given here; in the data, active means inhibition above about 50%; inactive means the rest.

Results for Clc1ccc2nc(CSc3nc4ccccc4o3)cn2c1 ?
NLRP3 yeast inh: 57*; CHT PAM: inactive; SUMO Mot1 rescue: -13; CHT inh: inactive; Bfl-1 A1 inh: -1; NALP1 inh: 7; NALP3 yeast conf: 73*; Casp1-ASC yeast: 69*; NALP3 yeast rt: 60*

What do the screens show for `CC1CC(C)CN(C(=O)CSc2ncnc3sccc23)C1` (configuration not stated)?
NLRP3 yeast inh: 16; SUMO Mot1 rescue: -21; Bfl-1 A1 inh: 0

How did COc1ccccc1NC(=O)Nc1cccc(C)n1 do in these assays?
NLRP3 yeast inh: 66*; CHT PAM: inactive; SUMO Mot1 rescue: -10; CHT inh: inactive; Bfl-1 A1 inh: 0; NALP1 inh: 22; NALP3 yeast conf: 74*; Casp1-ASC yeast: 55*; NALP3 yeast rt: 60*

How did COCCNC(=O)C(=O)NCC(c1ccc2c(c1)OCO2)N1CCN(c2ccc(F)cc2)CC1 (configuration not stated) do in these assays?
NLRP3 yeast inh: 13; CHT PAM: inactive; SUMO Mot1 rescue: 338; CHT inh: inactive; Bfl-1 A1 inh: -1; NALP1 inh: 32

What do the screens show for `COc1ccc(C2(C)CC(C)(C)Nc3ccccc32)cc1` (configuration not stated)?
NLRP3 yeast inh: 55*; CHT PAM: inactive; SUMO Mot1 rescue: -5; CHT inh: inactive; Bfl-1 A1 inh: 1; NALP1 inh: 18; NALP3 yeast conf: 51*; Casp1-ASC yeast: 45; NALP3 yeast rt: 38

What do the screens show for `CCOc1ccc(NC(=O)CC2C(=O)N(c3ccccc3)C(=O)N2Cc2ccccn2)cc1` (configuration not stated)?
NLRP3 yeast inh: 5; CHT PAM: inactive; SUMO Mot1 rescue: -7; CHT inh: inactive; Bfl-1 A1 inh: 0; NALP1 inh: 1

What do the screens show for `O=C(CCC(=O)c1ccccc1)Nc1ccccc1`?
NLRP3 yeast inh: 26; CHT PAM: inactive; SUMO Mot1 rescue: -13; CHT inh: inactive; Bfl-1 A1 inh: 1

How did N#Cc1ccsc1NC(=O)COC(=O)C1=NNC(=O)CC1 do in these assays?
NLRP3 yeast inh: 12; SUMO Mot1 rescue: -4; Bfl-1 A1 inh: 0

What do the screens show for `CCc1noc(C)c1C(=O)Nc1nc2c(C)cccc2s1`?
NLRP3 yeast inh: 59*; CHT PAM: inactive; CHT inh: inactive; Bfl-1 A1 inh: -1; NALP3 yeast conf: 74*; Casp1-ASC yeast: 69*; NALP3 yeast rt: 55*

What do the screens show for `O=C1COc2ccc(S(=O)(=O)Nc3cccc(Cl)c3)cc2N1`?
NLRP3 yeast inh: 2; CHT PAM: inactive; SUMO Mot1 rescue: 9; CHT inh: inactive; Bfl-1 A1 inh: 0; NALP1 inh: -4

How did Cc1cccc2c1-c1sc(C(=O)Nc3ccccc3N3CCN(C)CC3)cc1CO2 do in these assays?
NLRP3 yeast inh: 55*; CHT PAM: inactive; SUMO Mot1 rescue: 35; CHT inh: inactive; Bfl-1 A1 inh: 0; NALP3 yeast conf: 64*

Results for CC(NC(=O)c1ccccc1Br)c1ccc2c(c1)CCCC2 (configuration not stated) ?
NLRP3 yeast inh: 57*; CHT PAM: inactive; SUMO Mot1 rescue: 87; CHT inh: inactive; Bfl-1 A1 inh: 0; NALP1 inh: 7; NALP3 yeast conf: 70*; Casp1-ASC yeast: 52*; NALP3 yeast rt: 31

How did CC1C(=O)N2CCCc3cc(NC(=O)C4CC4)cc1c32 (configuration not stated) do in these assays?
NLRP3 yeast inh: 5; CHT PAM: inactive; SUMO Mot1 rescue: -15; CHT inh: inactive; Bfl-1 A1 inh: 1
